Molecules are shown by their SMILES. Inconclusive results are not listed. Calls of active or inactive are those of the source. Unless noted, the call rests on the fitted dose curve; in most records, active means well fitted curve in the direction sought with a large enough effect in the repeat runs; inconclusive means weak or mixed curves; inactive means no such curve, though single readings can be large; an effect the other way counts as inactive or inconclusive.

For assay [1], the target named is Aryl hydrocarbon receptor (Homo sapiens) (UniProt P35869). The experiment in a line: qHTS assay to identify small molecule that activate the aryl hydrocarbon receptor (AhR) signaling pathway (AID 743085). Further: nearly all actives have a fitted effect of over 15% in size. Further: potency means the concentration at half of the fitted maximal effect.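 On activation: HG2L7.5c1 human HepG2 liver cells with stably integrated DRE-driven firefly reporter; series mostly up to about 70 µM.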 In short, it runs like this: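 Compounds were tested in HepG2 hepatocellular carcinoma cells harbouring a stably integrated luciferase gene under control of 20 DREs. Increased reporter signal after 24 h treatment at 37C was taken as AhR activation.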
In general terms: In qHTS, concentration-response curves come from the screen itself.

Assay [2] in a line: qHTS assay to identify small molecule that activate the aryl hydrocarbon receptor (AhR) signaling pathway - cell viability counter screen (AID 743086). Further: nearly all actives have a fitted effect of over 45% in size. Further: potency means the concentration at half of the fitted maximal effect. Put shortly: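 Cytotoxicity counter screen: CellTiter-Fluor signal (30 min, 37 C) in 4000 HepG2 cells/well carrying the DRE-luciferase reporter, following 24 h compound exposure at 37 C.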
Assay [3] is described as follows: qHTS assay to identify small molecule antagonists of the peroxisome proliferator-activated receptor gamma (PPARg) signaling pathway - cell viability counter screen (AID 743194). Further: nearly all actives have a fitted effect of over 55% in size. Further: potency means the concentration at half of the fitted maximal effect. In short, it runs like this: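 Viability was measured as CellTiter-Glo luminescence in GeneBLAzer PPARg UAS-bla HEK293H cells. These cells had been exposed 17 h at 37 C to compounds together with rosiglitazone at 50 nM final, with the beta-lactamase readout taken in the same wells.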

Assay [4] in a line: qHTS assay for small molecule agonists of the antioxidant response element (ARE) signaling pathway - cell viability counter screen (AID 743203; calls by dose curve; further: nearly all actives have a fitted effect of over 55% in size; further: potency means the concentration at half of the fitted maximal effect). Put shortly:
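HepG2 cells carrying ARE-driven beta-lactamase; 2,000 cells/well; 5 hrs plating; compound pinned from DMSO; 16 hrs 37C/5% CO2; CellTiter-Glo added; 30 min RT; luminescence.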

The nature of assay [5]: qHTS assay for small molecule activators of the heat shock response signaling pathway - cell viability counter screen (AID 743209). Further: nearly all actives have a fitted effect of over 50% in size. Further: potency means the concentration at half of the fitted maximal effect. Put shortly:
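Luminescence from CellTiter-Glo, added after the beta-lactamase FRET read, gave the viability signal. Cells were HSE-bla HeLa treated with DMSO-dissolved compounds for 5 h at 37 C following overnight plating.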

Assay [6] in a line: qHTS assay to identify small molecule agonists of the peroxisome proliferator-activated receptor delta (PPARd) signaling pathway - cell viability counter screen (AID 743211). Further: nearly all actives have a fitted effect of over 55% in size. Further: potency means the concentration at half of the fitted maximal effect. Put shortly: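 Counter screen for cytotoxicity run in parallel with the PPARd reporter screen. Beta-lactamase reporter HEK293H cells exposed to compounds 17 h; ATP-based CellTiter-Glo luminescence quantified viability.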

Assay [7] can be described thus: qHTS assay for small molecule agonists of the antioxidant response element (ARE) signaling pathway (AID 743202; active means well fitted activation curve with a large enough effect in the signal ratio in the repeat runs, not every such curve was filed as active; the % refers to the signal ratio; further: potency means the concentration at half of the fitted maximal effect). Put shortly:
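Quantitative high-throughput format in HepG2 cells bearing an integrated ARE-beta-lactamase reporter. Compound exposure lasted 16 h at 37 C, and fluorescence was read 2 h after adding LiveBLAzer B/G substrate at room temperature.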

Assay [8] is described as follows: qHTS assay for small molecule activators of the heat shock response signaling pathway (AID 743210; active means well fitted activation curve with a large enough effect in the signal ratio in the repeat runs, with a control signal flat, not every such curve was filed as active; the % refers to the signal ratio; further: potency means the concentration at half of the fitted maximal effect;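 on activation: HeLa cells with beta-lactamase reporter driven by heat shock elements; series mostly up to about 63 µM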). Put shortly:
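HeLa HSE-bla cells, overnight plating; cpd in DMSO 5 h, 37 C; LiveBLAzer B/G FRET substrate 2.5 h RT; fluorescence intensity read.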

The target of assay [9] is Peroxisome proliferator-activated receptor gamma (Homo sapiens) (UniProt P37231). The experiment in a line: qHTS assay to identify small molecule agonists of the peroxisome proliferator-activated receptor gamma (PPARg) signaling pathway (AID 743094; active means well fitted activation curve with a large enough effect in the signal ratio in the repeat runs, not every such curve was filed as active; the % refers to the signal ratio; further: potency means the concentration at half of the fitted maximal effect). Put shortly: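 Beta-lactamase FRET fluorescence was the read-out after a 1 h room-temperature substrate step, following 17 h compound treatment at 37C of HEK293H cells expressing a UAS-driven bla reporter responsive to PPARg.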

Assay [10] has the same target. The assay can be described thus: qHTS assay to identify small molecule antagonists of the peroxisome proliferator-activated receptor gamma (PPARg) signaling pathway (AID 743191; calls by dose curve; further: series mostly up to about 63 µM; nearly all actives have a fitted effect of over 30% in size). In short, it runs like this:
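Beta-lactamase reporter under UAS control in HEK293H PPARg-bla cells; compound treatment 17 h at 37C. Read-out: fluorescence intensity after 1 h room-temperature incubation with LiveBLAzer B/G FRET substrate.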

Peroxisome proliferator-activated receptor gamma (Homo sapiens), sequence (P37231 whole entry, looked up): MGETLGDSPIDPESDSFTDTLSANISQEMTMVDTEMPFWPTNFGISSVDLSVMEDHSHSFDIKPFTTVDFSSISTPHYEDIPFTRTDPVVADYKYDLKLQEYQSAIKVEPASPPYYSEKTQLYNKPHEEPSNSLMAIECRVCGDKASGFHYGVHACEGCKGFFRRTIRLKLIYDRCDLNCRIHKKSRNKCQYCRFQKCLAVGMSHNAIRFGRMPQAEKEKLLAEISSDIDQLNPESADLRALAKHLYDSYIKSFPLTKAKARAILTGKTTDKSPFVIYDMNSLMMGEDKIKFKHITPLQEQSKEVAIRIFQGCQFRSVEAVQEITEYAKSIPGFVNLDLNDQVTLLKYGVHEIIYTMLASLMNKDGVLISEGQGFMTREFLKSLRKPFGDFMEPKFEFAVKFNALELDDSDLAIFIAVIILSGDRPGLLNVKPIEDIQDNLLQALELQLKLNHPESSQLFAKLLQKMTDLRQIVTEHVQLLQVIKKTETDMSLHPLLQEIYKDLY
Aryl hydrocarbon receptor (Homo sapiens), sequence (P35869 whole entry, looked up): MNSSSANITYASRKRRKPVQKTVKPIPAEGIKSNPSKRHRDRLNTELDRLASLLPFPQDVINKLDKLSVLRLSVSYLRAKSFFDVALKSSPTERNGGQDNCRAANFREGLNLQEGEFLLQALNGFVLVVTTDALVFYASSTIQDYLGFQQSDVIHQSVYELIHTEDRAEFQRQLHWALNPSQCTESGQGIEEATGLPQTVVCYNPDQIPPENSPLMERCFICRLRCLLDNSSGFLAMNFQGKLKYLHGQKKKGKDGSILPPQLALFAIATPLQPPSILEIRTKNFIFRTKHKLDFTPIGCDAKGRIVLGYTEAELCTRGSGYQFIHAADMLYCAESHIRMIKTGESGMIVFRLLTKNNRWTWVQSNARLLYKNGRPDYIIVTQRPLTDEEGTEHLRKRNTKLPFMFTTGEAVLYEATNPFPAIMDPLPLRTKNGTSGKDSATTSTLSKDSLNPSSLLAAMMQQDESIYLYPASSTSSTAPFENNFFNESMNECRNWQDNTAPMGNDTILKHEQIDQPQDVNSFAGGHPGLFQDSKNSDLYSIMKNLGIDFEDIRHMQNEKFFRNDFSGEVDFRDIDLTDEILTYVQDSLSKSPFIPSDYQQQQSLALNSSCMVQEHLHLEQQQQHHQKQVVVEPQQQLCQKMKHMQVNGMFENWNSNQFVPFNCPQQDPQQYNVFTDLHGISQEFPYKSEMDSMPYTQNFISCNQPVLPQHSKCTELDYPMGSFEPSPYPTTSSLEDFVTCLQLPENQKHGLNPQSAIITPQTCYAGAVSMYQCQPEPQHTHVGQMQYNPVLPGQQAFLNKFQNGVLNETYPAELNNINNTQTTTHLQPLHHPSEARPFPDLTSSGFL

Take `CN(C)c1ccc(C2(c3ccc(N(C)C)cc3)OC(=O)c3cc(N(C)C)ccc32)cc1`: the Potency result in assay [1], in assay [2], in assay [3], in assay [4] and in assay [5] was “inactive” throughout.

Consider `NC(=O)N1C(=O)C(C(=O)c2cc(Cl)cs2)c2cc(F)c(Cl)cc21` (stereo not given), for which the Potency was 24.3 µM (active) in assay [1]; 12.2 µM (active) in [2]; 13.8 µM (active) in assay [3]; 8.63 µM (active) in assay [4]; 17.4 µM (active) in assay [6]. Besides, the Potency entry in assay [5] is “inactive”.

As for `CCCCC(CC)CN=C(N)NC(N)=NCCCCCCN=C(N)NC(N)=NCC(CC)CCCC` (stereo not given), the Potency result in assay [1] is “inactive”. Moreover, the Potency in assay [2] is 21.1 µM (active); in assay [3], 11.9 µM (active); in [4], 9.44 µM (active); in [5] it was 23.7 µM (active); in assay [6] it was 6.68 µM (active).

In the case of `O=C(O)c1cc(O)c2c(c1)C(=O)c1cccc(O)c1C2=O`, the Potency result in assay [1], in [2], in [3], in [5], in [8] and in assay [6] was “inactive” in each case. Further, the Potency in [7] is 25.1 µM (active).

For the compound `O=C(OCC(COC(=O)c1ccccc1)(COC(=O)c1ccccc1)COC(=O)c1ccccc1)c1ccccc1`, the Potency entry in assay [1], in [2], in assay [3], in assay [4], in assay [5] and in [6] was “inactive” each time.

Turning to `CCCCN(CCCC)c1ccc(C(=O)c2ccccc2C(=O)O)c(O)c1`, the Potency result in [1] and in [2] was “inactive” throughout. For the same compound, the Potency in assay [3] was 44.1 µM (active); in assay [5], 62.2 µM (active); in assay [6] it was 44.1 µM (active).

With `Oc1cc2ccccc2c2ccccc12`, the Potency was 8.63 µM (active) in [1]; 24.3 µM (active) in [2]; 3.89 µM (active) in [3]; 9.69 µM (active) in assay [4]; 9.77 µM (active) in [5]; 6.92 µM (active) in [6].

Regarding `Cc1ccc(-n2nc(C(C)(C)C)cc2NC(=O)Nc2ccc(OCCN3CCOCC3)c3ccccc23)cc1`, the Potency in [1] is 15 µM (active). The Potency entry in [2], in [3], in assay [7], in [4] and in assay [8] was “inactive” each time.

As for `CC(=O)S[C@@H]1CC2=CC(=O)CC[C@]2(C)[C@H]2CC[C@@]3(C)[C@@H](CC[C@@]34CCC(=O)O4)[C@H]12`, the Potency entry in assay [1], in [2], in assay [8] and in [6] was “inactive” each time.

Turning to `O=C(O)c1c(Cl)cccc1Cl`, the Potency result in assay [1], in assay [9], in assay [10], in assay [3], in assay [7] and in [4] was “inactive” in each case. Moreover, the Potency result in assay [5], in [8] and in assay [6] was “inactive” in each case.

Take `Cc1c(C)c2c(c(C)c1OC(=O)CCC(=O)O)CC[C@@](C)(CCC[C@H](C)CCC[C@H](C)CCCC(C)C)O2`: the Potency entry in assay [1], in assay [2], in assay [4], in assay [5], in assay [8] and in assay [6] was “inactive” each time.

With `CNCc1cc(F)ccc1Oc1ccc(Cl)c(Cl)c1`, the Potency entry in assay [1], in assay [9], in assay [10], in assay [5] and in [8] was “inactive” each time. Also, the Potency in [4] is 61.1 µM (active).

In the case of `C/C=C1/C(=O)C[C@H]2[C@@H]3CCC4=CC(=O)CC[C@]4(C)[C@H]3CC[C@]12C`, the Potency result in assay [1], in [2], in assay [4] and in assay [5] was “inactive” throughout. Also, the Potency in [8] is 28.5 µM (active).

For `[O-][n+]1ccccc1SSc1cccc[n+]1[O-]`, the Potency entry in [1] and in [3] was “inactive” each time. The Potency was 0.674 µM (active) in assay [9], 3.66 µM (active) in assay [7] and 0.13 µM (active) in assay [6].

For `CCCCCCCCCCCCc1ccc(O)cc1`, the Potency entry in [1] and in [2] was “inactive” each time. Also, the Potency in assay [4] was 54.5 µM (active); in assay [5], 24.5 µM (active); in assay [6], 24.5 µM (active).

Take `CCCCCCCCCCCC(=O)NCCCN(C)C`: the Potency result in assay [1] is “inactive”. In addition, the Potency in assay [2] is 54.5 µM (active); in assay [4], 43.3 µM (active); in [5], 49 µM (active); in [6], 21.9 µM (active).

On to `CC(C)n1nc(-c2cc3cc(O)ccc3[nH]2)c2c(N)ncnc21`, for which the Potency in assay [1] was 3.76 µM (active); in assay [2], 0.75 µM (active); in [6], 13.3 µM (active). Also, in [4], the Potency result is “inactive”.

Consider `CC(C)CCCCCCCCCCCCCCC(=O)O`, for which the Potency result in [1], in assay [2], in [7] and in assay [4] was “inactive” throughout. In addition, in assay [5], the Potency was 24.5 µM (active).

With `O=C(NOCC1CC1)c1ccc(F)c(F)c1Nc1ccc(I)cc1Cl`, the Potency entry in [1] and in [9] was “inactive” throughout. Also, the Potency in assay [3] is 13.3 µM (active); in assay [5], 29.8 µM (active).

For the compound `CCCCCCCC[P+](CCCCCCCC)(CCCCCCCC)CCCCCCCC`, in assay [1], the Potency result is “inactive”. Also, the Potency in assay [2] is 19.2 µM (active); in assay [4], 10.8 µM (active); in assay [5] it was 5.46 µM (active); in [6], 5.46 µM (active).
